This is part of a sample that, as a whole, favours compounds with a hit. Of some 83,000 tested, about 20% had one in any assay.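 In brief: 96-well plates, 48 h treatment, single concentration, percent growth endpoint.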 Unmarked numbers belong to inactive results. The source made the active and inactive calls. The calls were made as follows: active = growth percent below 10; inactive = the rest.
Key:
Assay in all cases: NCI-60 one-dose screen, 48 h (100 = growth as untreated, 0 = no growth, -100 = all killed)
[1] = tested on: HCT-15 colon; details: 10 µM unless noted
[2] = tested on: HT29 colon; details: 10 µM unless noted
[3] = tested on: SNB-75 CNS; details: 10 µM unless noted
[4] = tested on: SNB-19 CNS; details: 10 µM unless noted
[5] = tested on: U251 CNS; details: 10 µM unless noted
[6] = tested on: PC-3 prostate; details: 10 µM unless noted
[7] = tested on: SK-MEL-5 melanoma; details: 10 µM unless noted
[8] = tested on: UACC-62 melanoma; details: 10 µM unless noted
[9] = tested on: LOX IMVI melanoma; details: 10 µM unless noted
[10] = tested on: SK-MEL-28 melanoma; details: 10 µM unless noted
[11] = tested on: SK-MEL-2 melanoma; details: 10 µM unless noted
[12] = tested on: EKVX NSCLC; details: 10 µM unless noted
[13] = tested on: SN12C renal; details: 10 µM unless noted
[14] = tested on: TK-10 renal; details: 10 µM unless noted
[15] = tested on: ACHN renal; details: 10 µM unless noted
[16] = tested on: A498 renal; details: 10 µM unless noted
[17] = tested on: CCRF-CEM leukemia; details: 10 µM unless noted
[18] = tested on: MOLT-4 leukemia; details: 10 µM unless noted
[19] = tested on: CAKI-1 renal; details: 10 µM
[20] = tested on: UO-31 renal; details: 10 µM unless noted

Structure (SMILES)	growth [1]	growth [2]	growth [3]	growth [4]	growth [5]	growth [6]	growth [7]	growth [8]	growth [9]	growth [10]	growth [11]	growth [12]	growth [13]	growth [14]	growth [15]	growth [16]	growth [17]	growth [18]	growth [19]	growth [20] [%]
Cc1cc(NCCN(C(C)C)C(C)C)nc(/N=C(\N)Nc2ccc(Cl)c(C(F)(F)F)c2)n1	-56.2% (active)	-86.6% (active)	-100% (active)	-83.3% (active)	-84.4% (active)	-94% (active)	-91.5% (active)	-91.6% (active)	-70.6% (active)	-87.2% (active)	-89.4% (active)	-17.5% (active)	-45.6% (active)	-80.6% (active)	-81.1% (active)	-88.8% (active)	-68% (active)	-69.2% (active)	–	–
Cn1c(I)c(C#C[Si](C)(C)C)c(=O)[nH]c1=O	-37.6% (active)	-60% (active)	75.2%	100%	51.5%	4.88% (active)	98.3%	11.8%	-69.9% (active)	-82% (active)	60.7%	86.5%	32.8%	82.3%	-28.4% (active)	130%	-61.6% (active)	-59.7% (active)	-79% (active)	–
COc1ccc(-c2[nH]c3ccccc3c2/C=C(\C#N)S(=O)(=O)c2ccccc2)cc1	24.6%	12.6%	33.1%	30.3%	24.2%	30.9%	12.5%	22.6%	28.5%	54.2%	76.5%	14.1%	42.2%	91.7%	51%	2.31% (active)	8.07% (active)	6.08% (active)	-14.3% (active)	–
CC(C)NCC(O)COc1ccc(CC(N)=O)cc1 (centres undefined)	99.3%	103%	99%	106%	101%	92.5%	94.9%	107%	98.1%	103%	105%	101%	104%	105%	–	92.9%	100%	107%	94.1%	–
Cn1cnc([N+](=O)[O-])c1N1c2ccncc2Sc2ccncc21	99%	137%	233%	94.7%	88.7%	93.3%	91.7%	81%	78.5%	149%	94.2%	78.8%	113%	132%	75.8%	93.1%	94.7%	91.6%	85.7%	–
NS(=O)(=O)c1ccc(Nc2nc(O)c(/C=C3\C=Nc4ccccc43)s2)cc1	107%	114%	93.7%	91.6%	94.6%	92.1%	101%	82.6%	97.3%	110%	103%	98.2%	91.1%	112%	–	106%	85.6%	95.4%	–	–
Clc1ccc(OCc2nc(-c3ccccc3)n[nH]2)c(Cl)c1	101%	101%	93.6%	99.3%	95.5%	87.3%	100%	95.6%	94.6%	110%	103%	93.8%	96.6%	122%	98%	104%	85.9%	98.7%	–	–
CC1=C2C(=C[C@@](C)(CO)[C@@H]2OC(=O)N(C)CCN(C)C(=O)OC(C)(C)C)C(=O)[C@](C)(O)C12CC2	21%	6.33% (active)	79.9%	72.3%	22.6%	47.7%	76.7%	84.2%	61.8%	82.3%	71.4%	78.5%	73%	68.1%	-52.5% (active)	97%	74.6%	89.7%	–	–
O=C(NCCNc1nccc(-c2c(-c3cccc(O)c3)nc3sccn23)n1)c1cc(N2CCOCC2)cc(C(F)(F)F)c1	92%	49.2%	83.2%	125%	105%	78.2%	58.4%	8.5% (active)	52.3%	44.4%	64.5%	88.6%	89.8%	–	79.4%	92.8%	52.9%	68.6%	82.5%	–
O=C(NOC1OC(CO)C(O)C(O)C1O)Nc1ccccc1 (centres undefined)	109%	105%	105%	100%	102%	93.2%	104%	93.7%	96.7%	117%	98.3%	102%	91.6%	109%	101%	120%	91%	79.7%	92.1%	–
COc1cc2c(cc1OC)-c1c(oc3c4c(ccc3c1=O)OC(C)(C)C=C4)CO2	82.8%	89.5%	75.8%	75.5%	88.6%	75.1%	23.8%	61.1%	63%	93.8%	74.3%	57.7%	92.2%	–	–	56.1%	69.5%	55.1%	–	66.9
COc1ccc(-c2nn(-c3cccc(Cl)c3)cc2-c2cc(-c3ccc(Br)cc3)[nH]c(=O)c2C#N)cc1	71.1%	108%	-37.1% (active)	90.6%	90%	86%	91%	88%	69.6%	99.6%	122%	88.4%	67.9%	–	91.8%	102%	75.4%	76%	82.9%	–
COc1ccc(Cl)cc1NC(=O)c1cc2c([nH]1)-c1nc(NC(=O)C(C)C)sc1CC2	95.4%	87%	92.2%	110%	96.5%	87.6%	77.6%	91.7%	95%	112%	84.6%	82.1%	99.2%	85.8%	–	112%	93.4%	86%	–	–
CC(C)(C)C(=O)/C=c1/[nH]c(=O)/c(=C/c2ccccc2O)s1	33.8%	72.2%	66.5%	66.5%	27.8%	53.4%	42%	58.3%	40%	69.6%	67.6%	61.1%	58.2%	–	74.5%	55.6%	57.8%	–	81.1%	–
CC(=O)N1N=C(CCC(=O)c2nc3ccc([N+](=O)[O-])cc3[nH]2)OC1c1ccc(O)cc1 (centres undefined)	97.1%	76.5%	97.9%	107%	109%	101%	112%	105%	94.8%	115%	57.4%	92.5%	109%	–	106%	104%	114%	–	–	–
C=C1C(=O)O[C@H]2[C@H]1CC/C(COC(=O)CCCC(=O)OC/C1=C/CC[C@@]3(C)O[C@H]3[C@H]3OC(=O)C(=C)[C@@H]3CC1)=C\CC[C@@]1(C)O[C@@H]21	4.33% (active)	-40% (active)	93.3%	67.6%	48%	55.2%	33.4%	-18.7% (active)	-70.3% (active)	8.77% (active)	19.5%	51.1%	15.1%	–	–	62.6%	-11.7% (active)	-19.1% (active)	–	13.6
CCCN1C(=O)CSC1=Nc1ccc2cc3ccc(N=C4SCC(=O)N4CCC)cc3nc2c1	24.4%	4.45% (active)	29.6%	55.4%	36.9%	16.7%	-17.7% (active)	36.9%	11.4%	86.5%	38.1%	33.8%	75%	56.8%	36.4%	63.4%	31%	-18.8% (active)	36%	–
